Compounds with a hit are over-represented: about 19% of the library has one in this group of screens.
HT1080 IDH1KD tx – HT-1080 IDH1 knockdown cell toxicity (counter line). HT-1080 IDH1 knockdown viability, ATP luminescence, 48 h. Potency, µM (titrated, usually from 46.1 µM), inactives show at the top dose activity, negative = toxicity, usual class: cytotoxic. 360,000 tested, 2% active. AID 686971;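 further: potency means the concentration at half of the fitted maximal effect; 0% = DMSO wells and -100% = cell-free medium wells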
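Cytotoxicity counter-line: IDH1KD HT-1080, 48 h, CellTiter-Glo. Curves classed by r2, magnitude and activity.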
DT40 TDP1 CPT – growth inhibition of DT40 Tdp1-/-;hTDP1 cells with camptothecin (screen for TDP1 inhibitors). chicken DT40 Tdp1-/-;hTDP1 cells + 20 nM CPT, ATP luminescence, 48 h. 420,000 tested, 12% active. AID 686979. Potency, µM (top dose mostly 46.2 µM), inactives show at the highest dose activity change, negative = growth inhibition, most hits filed as inhibitors; further: potency means the concentration at half of the fitted maximal effect; nearly all actives have a fitted effect of over 55% in size
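Chicken DT40 Tdp1-/- cells stably complemented with human TDP1 were seeded at 400 cells/well in medium containing 20 nM camptothecin, exposed to pin-transferred compounds, and grown at 37 °C for at least 48 hr. Viability was read as ATP luminescence.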
DT40 TDP1 no CPT – qHTS for Inhibitors of human tyrosyl-DNA phosphodiesterase 1 (TDP1): qHTS in cells in absence of CPT; DT40 Tdp1-/- hTDP1 cells, no CPT, ATP luminescence, 48 h; Potency, µM (doses to about 46.2 µM), for inactives: at the highest dose activity change, negative = growth inhibition, actives largely listed as inhibitors; 420,000 tested, 15% active; further: potency means the concentration at half of the fitted maximal effect; nearly all actives have a fitted effect of over 55% in size
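Chicken DT40 Tdp1-/- cells stably complemented with human TDP1 were seeded at 400 cells/well with DMSO in place of 20 nM camptothecin. After compound pinning, cells grew at least 48 hr at 37 °C; viability read by CellTiter-Glo luminescence.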
IL-1B inflam inh – inhibitors of inflammasome signaling (IL-1 beta secretion); THP-1 LPS/ATP IL-1B secretion, AlphaLISA, 16 h; hits give low values; activity change, % at 57.5 µM; 360,000 tested, 4.7% active; AID 743279; in the data active means activity change below about -50%; inconclusive means mostly about -30% to -49%
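Secreted IL-1B measured by AlphaLISA bead assay after 16 h compound exposure of THP-1 cells; compounds (final up to 57.5 uM) added 1 h before LPS (250 ng/mL) and ATP (1.25 mM) stimulation; lower signal means less secretion.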
HT1080NT lethal – kills 2HG-producing HT-1080-NT fibrosarcoma cells; HT-1080-NT fibrosarcoma viability, CellTiter-Glo ATP luminescence, 48 h; Potency, µM (titrated, usually from 46.1 µM), without a hit: at the highest dose activity, negative = less viability, hits mostly cytotoxic; 360,000 tested, 1.6% active; AID 686970;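 further: NT is the 2HG producing partner of a matched IDH1 knockdown line; potency means the concentration at half of the fitted maximal effect; 0% = DMSO-treated cells and -100% = media-only wells without cells; nearly all actives have a fitted effect of over 55% in size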
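750 cells/well, RPMI + 5% FBS; 2 h settle, compound pin-transfer, 48 h at 37 degrees C. CellTiter-Glo 10 min RT, luminescence. Normalized to DMSO and media-only wells.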
Active calls of the source: *; ? = inconclusive; . = not tested or not shown; ! = not active in a repeat. Unless noted, the call rests on the fitted dose curve; in most records, active means well fitted curve in the direction sought with a large enough effect; inconclusive means small, poorly fitted or top-dose-only effect, or another doubt; inactive means no such curve, though single readings can be large; an effect the other way counts as inactive or inconclusive. Unless noted, on the % scale 0 is the no-effect control and ±100 the full control effect.

SMILES	HT1080 IDH1KD tx	DT40 TDP1 CPT	DT40 TDP1 no CPT	IL-1B inflam inh	HT1080NT lethal
CCOc1ccccc1Nc1cc2n(c(=O)n1)CCc1cc(OC)c(OC)cc1-2	-12%	?	15µM*	-21	-13%
CN(C)c1ccc(/C=C/C(=O)c2cccnc2)cc1	15%	6%	-29%	?	-5%
COc1ccc(CC(=O)NCc2ccc3c(c2)cc(C)n3C)cc1OC	-1%	-27%	15µM*	-2	8%
CCN(CC(=O)Nc1ccc2c(c1)OCCO2)C(=O)/C=C/c1cccc(Br)c1	6%	-16%	-18%	3	3%
O=C(NS(=O)(=O)Oc1ccc(Cl)cc1)OC[C@@H]1CCCN2CCCC[C@H]12	14%	8%	13%	6	10%
Cc1c(O)cccc1C(=O)N[C@@H](CSc1ccccc1)[C@H](O)CN1C[C@H]2CCCC[C@H]2C[C@H]1C(=O)NC(C)(C)C	18µM*	9.2µM*!	23µM*!	?	13µM*
O=C1C(NS(=O)(=O)c2ccc(Br)cc2)=C(N2CCCCC2)C(=O)c2ccccc21	-16%	?	18µM*	-21	?
CCOc1ccc(OCC)c(-c2c(=O)n(OCc3ccccc3C(=O)OC)c3ccccc3[n+]2[O-])c1	-26%	13µM*	13µM*	-18	-2%
CC(C)(C)OC(=O)NN1CC(=O)N2[C@@H](Cc3c([nH]c4ccccc34)C2(C)C)C1=O	-12%	-7%	-26%	23	0%
O=C1c2cccc3cccc(c23)C(=O)N1CC1CCN(S(=O)(=O)c2ccc(F)cc2)CC1	10%	?	12µM*	-7	?
NC(=O)NS(=O)(=O)c1ccc(N)cc1	.	-4%	2%	.	.
O=C(Nc1ccccc1)N1CCC(c2nc(-c3ccc(S(=O)(=O)N4CCOCC4)cc3)no2)CC1	7.9µM*	4.1µM*	3.3µM*	42	10µM*
COc1ccc(C(=O)NCc2nnnn2-c2ccc(C)c(C)c2)cc1	.	?	-27%	.	.
COc1ccc(-n2ccn(CC(=O)Nc3ccc(C)cc3C)c(=O)c2=O)cc1	.	15%	4%	.	.
COc1ccc(Cn2c(SCc3ccc(C(=O)NCc4cccs4)cc3)nc3cccnc32)cc1	.	?	-79%	.	.
O=C(Nc1cccc(Cl)c1)c1cc2c(=O)[nH]c3ccccc3c2s1	.	-1%	-17%	.	.
O=C(c1ccco1)N1CCN(c2c([N+](=O)[O-])nn(-c3cccc(Cl)c3)[n+]2[O-])CC1	13%	16µM*	?	41	-2%
CCCC(=O)OCCNc1cc(SCc2ccco2)c2nonc2c1[N+](=O)[O-]	23µM*	?	?	?	?
Cc1nn(CC(=O)NCCc2ccc(Cl)cc2)c(=O)c2cc3cc(F)ccc3n12	.	-4%	-1%	.	.
O=C1NC(=S)N/C1=C\c1ccc(N2CCOCC2)cc1	5%	16µM*	?	-8	-1%
COc1cc2c(cc1OC)C(c1ccccc1)N(C(=O)c1ccco1)CC2 (stereo not given)	-10%	21µM*	21µM*	-23	-6%
C=CCNC(=O)C(=O)c1cccn1-c1ccsc1C(=O)OC	7%	7%	-1%	8	11%
C#Cc1ccc([C@@H]2C=C(C(=O)OCC=C)O[C@H](OCCCCO)C2)cc1	9%	-11%	-20%	9	1%
Cn1c(-c2ccc3c(c2)OCO3)cnc1NCc1ccccc1Cl	-1%	?	15µM*	-17	-2%
CC(C)N(C(=O)CSc1nnc(NC(=O)C2CCC2)s1)C(C)C	2%	-9%	-9%	-11	-11%
SMILES	HT1080 IDH1KD tx	DT40 TDP1 CPT	DT40 TDP1 no CPT	IL-1B inflam inh	HT1080NT lethal
CCCC1=Nc2cc(C(=O)NCCOC)ccc2Sc2ccccc21	.	?	0.58µM*	.	.
Cc1ccc(-c2cnc(C(O)c3cc(C)cc(C)c3)[nH]2)cc1 (stereo not given)	-8%	?	?	6	-5%
COc1cccc(-c2nc3n(n2)C(c2cccs2)C(C(=O)Nc2cccnc2)=C(C)N3)c1 (stereo not given)	1%	15µM*	?	15	4%
c1ccc(C[n+]2c(-c3ccccc3)csc2Nc2ccccc2)cc1	4%	10µM*	?	-9	10%
O=C(c1ccc(Cn2c(=O)[nH]c3ccccc3c2=O)cc1)N1CCN(c2ccccc2)CC1	1%	18µM*	15µM*	-10	-1%
CCCCNC(=O)c1nc(C2CCN(S(=O)(=O)c3cccc(C(F)(F)F)c3)CC2)oc1-c1cccc(C(F)(F)F)c1	20%	0%	6%	1	?
CCCCCc1ccc(CC(=O)N2CCOCC2)cc1	0%	?	-1%	45	5%
COc1ccc(-c2c(-c3ccsc3)oc3c2C(O)CCC3)cn1 (stereo not given)	0%	-22%	-21%	26	2%
COc1cc2c(NC3CCN(C(C)C)CC3)nc(N3CCCN(C)CC3)nc2cc1OCCCN(C)C	.	3.2µM*	6.3µM*	.	.
COc1cc(-c2c(-c3ccc4c(c3)OCO4)noc2-c2ccsc2)cc(OC)c1OC	.	?	-28%	.	.
COc1cccc(/C=C2/Sc3ccc(C(=O)NCCN4CCCC4)cc3NC2=O)c1	-9%	16µM*	?	?	-12%
COCCCNC(=O)c1ccc(-n2c(-c3ccccc3)cc3c2CCCC3)cc1	.	?	21µM*	.	.
Cc1c(C(C)(C)O)[nH]c2cc(C(F)(F)F)ccc12	5%	?	13µM*	43	2%
O=C(NCC(c1ccccc1Cl)N1CCCC1)C1CCN(C(=O)Nc2ccccc2)CC1 (stereo not given)	2%	-8%	7%	10	17%
NCCCN(Cc1ccccc1)c1ccc(Br)cn1	-19%	11µM*	?	.	-27%
Cc1cc(C)c(-n2c(C)cc(/C=C3/NC(=O)NC3=O)c2C)c(C)c1	?	?	15µM*	62	?
COc1ccc(-c2nc3oc4cc(OC)ccc4c(=O)c3c(=O)n2Cc2ccco2)cc1	-3%	?	23µM*	-24	0%
O=C1/C(=C\c2cccnc2)SC(=S)N1C1CCS(=O)(=O)C1 (stereo not given)	?	3.7µM*	18µM*	-79*	-27%
C=CCn1c(=O)c2ccccc2n2c(SCC(=O)Nc3sc(C(=O)N(CC)CC)c(C)c3C(=O)OCC)nnc12	-16%	23µM*	15µM*	-17	-11%
O=C(c1ccc2nc(N3CCOCC3)sc2c1)N1CCCC1	0%	-4%	-10%	-2	0%

Compound activity from PubChem BioAssay.
